# Rows were chosen to be rich in hits. Some 11% of all compounds tested hit in one or more screens of this group.
# L3MBTL1 block = qHTS Assay for the Inhibitors of L3MBTL1; Lethal(3)malignant brain tumor-like protein 1 (Homo sapiens), Q9Y468; 230,000 compounds, 0.66% hits; AlphaScreen L3MBTL1–H3K9me1 peptide binding; Potency, µM (doses to about 57.1 µM), for inactives: at the top dose activity, negative = inhibition, usual class: inhibitors; further: potency means the concentration at half of the fitted maximal effect; on the % scale 0 is the no-effect control and ±100 the full control effect; nearly all actives have a fitted effect of over 60% in size
#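 AlphaScreen proximity signal between nickel-chelate acceptor and streptavidin donor beads (final 10 ug/mL) reports binding of 50 nM L3MBTL1 to 75 nM biotin-H3 K9me1 peptide; complex incubated with compounds 30 min at room temperature; cefsulodin titration as control.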
# HP1b chromo inh = HTS for Inhibitors of HP1-beta Chromodomain Interactions with Methylated Histone Tails. Chromobox protein homolog 1 (Homo sapiens), P83916. AlphaScreen HP1-beta / biotin-H3K9me3 peptide binding. Potency, µM (top dose mostly 114 µM), for inactives: top-dose activity change, negative = inhibition, most hits filed as inhibitors. 390,000 compounds, 0.56% hits; further: potency means the concentration at half of the fitted maximal effect; nearly all actives have a fitted effect of over 70% in size
#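 Compound inhibition of the preformed complex between 50 nM HP1-beta and 50 nM biotinylated H3K9me3 peptide was read by AlphaScreen. Buffer was PBS pH 7.4 with 0.01% Tween-20. Incubations ran 30 min at room temperature, with 10 ug/mL donor/acceptor beads.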
# BAZ2B block = qHTS Assay for Inhibitors of BAZ2B. Bromodomain adjacent to zinc finger domain protein 2B (Homo sapiens), Q9UIF8. AlphaScreen BAZ2B-H3K14Ac peptide displacement. Potency, µM (doses to about 114 µM), for the others: at the highest dose activity change, negative = inhibition, most hits filed as inhibitors. 360,000 compounds, 4.4% hits. AID 504333, 2011; further: potency means the concentration at half of the fitted maximal effect; on the % scale 0 is the no-effect control and ±100 the full control effect; nearly all actives have a fitted effect of over 60% in size
#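 Complex of BAZ2B and biotin-H3K14Ac (50 nM apiece) forms over 30 min at RT, then faces library compounds up to 110 uM for another 30 min; AlphaScreen beads added, 20 min dark incubation, luminescence read.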
# G9a block = qHTS Assay for Inhibitors of Histone Lysine Methyltransferase G9a; Histone-lysine N-methyltransferase EHMT2 (Homo sapiens), Q96KQ7; G9a H3K9 monomethylation, AlphaScreen, 2 h; 350,000 compounds, 8.8% hits; AID 504332, 2011; Potency, µM (top dose mostly 102 µM), without a hit: at the highest dose activity, negative = inhibition, hits mostly inhibitors; further: potency means the concentration at half of the fitted maximal effect; on the % scale 0 is the no-effect control and ±100 the full control effect; nearly all actives have a fitted effect of over 75% in size
#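 G9a (20 nM) preincubated 15 min RT with compounds, then 500 nM biotinylated H3K9 peptide and 20 uM SAM added; 2 h RT reaction. Monomethyl-H3K9 product detected by AlphaScreen with anti-H3K9me1 antibody, streptavidin donor and anti-rabbit IgG acceptor beads.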
# JMJD2A Tudor = qHTS Assay for Inhibitors of JMJD2A-Tudor Domain; AlphaScreen JMJD2A-Tudor / H3K4me3 peptide binding; AID 504339, 2011; Lysine-specific demethylase 4A (Homo sapiens), O75164; Potency, µM (doses to about 114 µM), for the others: at the top dose activity change, negative = inhibition, actives largely listed as inhibitors; 390,000 compounds, 4.4% hits; further: potency means the concentration at half of the fitted maximal effect; on the % scale 0 is the no-effect control and ±100 the full control effect; nearly all actives have a fitted effect of over 50% in size
# PI5P4Ka inh = qHTS for Inhibitors of phosphatidylinositol 5-phosphate 4-kinase (PI5P4K); PI5P4Kalpha enzyme, ADP-Glo luminescence, 60 min; stronger effect = lower value; max response, %; 330,000 compounds, 1.2% hits; AID 652105, 2013; active means max response of -50% or lower; inconclusive means between -30% and -50%; inactive means -30% or higher; further: value at the top dose of about 77 µM; on the % scale 0 is the no-effect control and ±100 the full control effect
#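 Single end-point luminescence (ADP-Glo) quantified ADP from PI5P4Kalpha turnover; ATP 5 microM final, 1 h at RT, 0.1% CHAPS and 0.28 mM EGTA in HEPES pH 7.4.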
# The depositor's hits bear a star; ? = inconclusive; . = no result given; [ ] = another dose, or the depositor's remark. Unless noted, the call rests on the fitted dose curve; in most records, active means well fitted inhibition curve with a large enough effect; inconclusive means small, poorly fitted or top-dose-only effect; inactive means no such curve, though single readings can be large or run the other way.
SMILES,L3MBTL1 block,HP1b chromo inh,BAZ2B block,G9a block,JMJD2A Tudor,PI5P4Ka inh
CC(=O)Nc1ccc(NS(=O)(=O)c2cc(-c3n[nH]c(=O)c4ccccc34)ccc2C)cc1,-10%,3%,79µM*,-26%,-17%,-20
COC(=O)C(CC(=O)O)NCc1ccco1 (centres undefined),6%,3%,?,.,20µM*,-6
O=C(O)COc1ccccc1C=NNc1ccc([N+](=O)[O-])cc1S(=O)(=O)Nc1ccc(Cl)cc1,-5%,-6%,.,.,-33%,?
COc1ccc2c(=O)c3c(=O)n(Cc4ccco4)c(-c4ccccc4)nc3oc2c1,.,6%,-13%,?,-27%,.
Cc1nc(N)sc1-c1csc(N(C)c2ccc(O)cc2)n1,-10%,-54%,-69%,45µM*,56µM*,.
N#Cc1cc(Sc2ccccn2)c(Sc2ccccn2)cc1C#N,13%,14%,2%,32µM*,-18%,.
CC1=NN(c2ccccc2C(=O)O)C(=O)C1N=Nc1ccccc1 (centres undefined),-10%,?,?,45µM*,?,?
CCc1ccc(NC(=O)CSc2c(C)cnc3c2c(=O)n(C)c(=O)n3C)cc1,.,32%,5%,-3%[59 µM],-2%,.
CCC(C)Nc1sc(S(=O)(=O)CC)nc1S(=O)(=O)c1ccc(C)cc1 (centres undefined),.,37%,-1%,-2%[59 µM],-11%,.
COc1ccc(NC(=O)C2CCN(C(=O)NC3CCCCC3)CC2)c(OC)c1,2%,-21%,.,-7%[59 µM],79µM*,-7
CC(=O)c1cccc(-n2c(CCC(=O)O)ccc2-c2ccc(C)cc2)c1,.,-13%,-27%,18%[2.33 µM],-36%,-4
Cc1ccc(NC(=O)C(=O)NCCc2sc(-c3ccc(Cl)cc3)nc2C)cc1C,.,21%[57 µM],-17%,20%[59 µM],-20%,.
CCN(CC)c1ccc(NC(=O)c2sc3ccccc3c2Cl)cc1,.,?,11µM*,5µM*,11µM*,.
C[C@H](NC(=O)c1nc[nH]c1C(=O)OCc1ccccc1)c1ccccc1,3%,63%,4%,1%[0.501 µM],-9%,3
COc1ccccc1CNC(=O)Cc1c[nH]c2ccccc12,.,-6%,-12%,-5%,-22%,8
COc1nccnc1NS(=O)(=O)c1ccc(NCc2ccccc2O)cc1,.,11%,-20%,-18%,-21%,0
Cc1ccc(/C=N/NC(=O)c2ccco2)cc1,12%,33%,-3%,.,-11%,4
COc1cccc(NC(=O)CSc2nc3ccccc3n2C)c1,2%,-6%,-9%,3%[59 µM],?,-11
Cc1n[nH]c(C)c1Sc1ccccc1[N+](=O)[O-],7%,-17%,?,-27%,-34%,-1
CC1SC(=NC(=O)c2ccco2)NC1=O (centres undefined),0%,-5%,5%,50µM*,?,.
Cc1ccc(CC(=O)N(C)CC(=O)Nc2ccc(N3CCOCC3)cc2)cc1C,-5%,23%,-29%,14µM*,-15%,-5
CC(C)NC(=O)N1CCCC2(CCN(C(=O)c3csnn3)CC2)C1,.,.,.,2%[12.7 µM],.,.
O=C(O)CCCCCCCCc1cn(CCc2c[nH]c3ccccc23)nn1,-2%,14%,-38%,28µM*,-28%,-19
CCCCN(C)C(=O)Cc1c(OC)ccc2cc(Br)ccc12,3%,?,-3%,32µM*,25µM*,-16
S=c1[nH]nc(Cc2ccccc2)n1-c1ccccc1,2%,23%,3%,8.9µM*,4µM*,-10
SMILES,L3MBTL1 block,HP1b chromo inh,BAZ2B block,G9a block,JMJD2A Tudor,PI5P4Ka inh
N#C/C(=C/c1ccc(-c2cc(C(=O)O)cc(C(=O)O)c2)o1)c1nc2ccccc2s1,.,.,56µM*,11µM*,.,.
C(=N\Nc1nc2ccccc2[nH]1)/c1cccc2cccnc12,?,10%,7.1µM*,.,14µM*,-7
COCCCn1c(SCC(=O)Nc2ccc(F)cc2)nc2c(sc3ccccc32)c1=O,.,-12%,-4%,-1%[59 µM],-15%,.
CCCCN(CC)CCCNC(=O)c1sc2nc(C)cc(C)c2c1-n1cccc1,.,68%,10%,-23%[59 µM],-24%,.
Cc1ccc(/C=N/N2CCN(c3ccccn3)CC2)o1,-14%,47%,-27%,-47%,-18%,2
Cc1ccc(C2=NN3C(C2)c2ccccc2OC32C(=O)Nc3ccccc32)cc1 (centres undefined),-11%,4%,?,?,?,-53*
CCOc1ccc(NC(=O)c2ccc3nc(C(C)C)oc3c2)cc1,.,28%[57 µM],-11%,5%[59 µM],-4%,.
COC(Cc1n[nH]c(=S)n1-c1ccc(Cl)cc1)OC,5%,17%,4%,?,14µM*,.
COCCN(C(=O)c1cc2c(s1)CCCCC2)c1c(N)n(CC(C)C)c(=O)[nH]c1=O,33%,52%,38%,1%[59 µM],-12%,-3
C=C(C)CSc1cc(C)c(C#N)c2nc3ccccc3n12,0%,43%,-24%,1.4µM*,-13%,-13
Cc1ccc(-c2nc(CN3CCCCC3c3cccc(F)c3)c(C)o2)o1 (centres undefined),-14%,-21%,-39%,40µM*,?,-9
Cc1cccc(NC(=O)CN2C(=O)N/C(=C\c3ccc(-c4cccc(C(=O)O)c4)o3)C2=O)c1,.,5%,-20%,45µM*,-18%,?
Cc1cc(C)cc(N(CC(=O)NCCc2ccc(Cl)cc2)S(=O)(=O)c2c(C)noc2C)c1,.,56%,.,1%[59 µM],-3%,.
CCNc1ncc2nc(-c3ccccc3)c(=O)n(C[C@H]3CCCO3)c2n1,.,.,.,-2%[0.501 µM],.,.
CCCN1C/C(=C/c2ccc3c(c2)OCO3)C(=O)/C(=C/c2ccc3c(c2)OCO3)C1,-4%,?,50µM*,?,22µM*,-22
CCN(CC)C(=O)CSc1nc2ccccc2c(=O)n1-c1cccc(OC)c1,.,32%,1%,8%[59 µM],0%,9
CN(C)CCOc1ccc(-c2c(-c3ccccc3)sc3ccccc23)cc1,-7%,?,.,.,40µM*,18
CCSc1n[nH]c2nc3c(c(=O)n12)C1(CCCC1)Cc1ccccc1-3,8%,31%,-6%,21%[0.501 µM],0%,-7
CC1C(c2ccc3c(c2)OCO3)c2cc3c(cc2OC1N1CCOCC1)OCO3 (centres undefined),.,?,.,.,18µM*,7

# Screening data deposited in PubChem by National Center for Advancing Translational Sciences (NCATS).
